Shown are actives, neighbours in structure and some others; about 0.49% of the full set was active somewhere.
Vif-A3F inh: Vif-A3F binding inhibition | Potency, µM (top dose mostly 46.1 µM), inactives show at the highest dose activity, negative = active | HeLa A3F-eYFP + Vif (tagged APOBEC3F with the HIV-1 protein that degrades it), YFP fluorescence increase | 390,000 tested, 0.2% active; further: potency means the concentration at half of the fitted maximal effect; % of control where 0% means no effect; nearly all actives have a fitted effect of over 65% in size
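HeLa cells stably expressing A3F-eYFP plus Vif, plated and incubated overnight at 37 deg C, then exposed to compounds overnight at 37 deg C. Blocked degradation read as raised yellow fluorescence (Ex 488/Em 500-530).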
PGK inhibitor: inhibitors of T. brucei phosphoglycerate kinase; P07378; PGK/GAPDH coupled, Kinase-Glo luminescence, 60 min; Potency, µM (doses to about 57.5 µM), without a hit: at the top dose activity change, negative = inhibition, usual class: inhibitors; 380,000 tested, 0.043% active; AID 602233; further: potency means the concentration at half of the fitted maximal effect; on the % scale 0 is the no-effect control and ±100 the full control effect; nearly all actives have a fitted effect of over 60% in size
Target sequence (P07378 whole entry, looked up): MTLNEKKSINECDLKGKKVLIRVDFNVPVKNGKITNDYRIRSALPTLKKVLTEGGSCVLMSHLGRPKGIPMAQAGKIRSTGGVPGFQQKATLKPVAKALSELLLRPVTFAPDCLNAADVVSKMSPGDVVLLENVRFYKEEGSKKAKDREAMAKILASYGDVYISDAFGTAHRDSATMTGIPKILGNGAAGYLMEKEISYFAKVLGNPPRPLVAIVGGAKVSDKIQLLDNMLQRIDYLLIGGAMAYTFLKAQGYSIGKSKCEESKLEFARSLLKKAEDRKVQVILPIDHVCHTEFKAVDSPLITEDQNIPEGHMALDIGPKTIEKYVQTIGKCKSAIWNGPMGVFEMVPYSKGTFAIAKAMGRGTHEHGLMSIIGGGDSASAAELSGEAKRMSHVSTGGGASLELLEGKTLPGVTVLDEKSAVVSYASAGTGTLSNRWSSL
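Recombinant glycosomal PGK reaction used 1,3-bisphosphoglycerate generated in-well by GAPDH (100nM final) in 100mM TEA pH 7.6, 5mM MgCl2, 0.01% Tween-20. After 60 minutes at room temperature, ATP was read by Kinase-Glo Plus luminescence end-point.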
IDH1 R132H inh: inhibitors of human mutant IDH1 R132H. O75874. IDH1-R132H enzyme, NADPH consumption, diaphorase/resazurin fluorescence. Potency, µM (doses to about 76.6 µM), for the others: at the top dose activity change, negative = inhibition, hits mostly inhibitors. 390,000 tested, 0.093% active; further: potency means the concentration at half of the fitted maximal effect; on the % scale 0 is the no-effect control and ±100 the full control effect; nearly all actives have a fitted effect of over 65% in size
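IDH1-R132H (0.5 ug/mL) preincubated 30 min with compound, then NADPH (0.016 mM) and alpha-KG (2 mM) added; 80 min at RT, pH 7.5. Remaining NADPH coupled via diaphorase/resazurin to fluorescence (540/590 nm); concentration-response curves normalized to no-enzyme control.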
LDHA block: blocks human lactate dehydrogenase A | activity change, % (values are at about 110 or 230 µM) | P00338 | AID 1347041 | purified LDHA, NADH/diaphorase-resazurin fluorescence; hits give low values | 480,000 tested, 0.15% active; in the data active means activity change below about -30%; inconclusive means mostly about -25% to -30%;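 further: plate controls were DMSO wells for no effect and wells without enzyme for full effect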
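Remaining NADH was detected by diaphorase (0.133 mg/mL) converting 37 µM resazurin to fluorescent resorufin, read at 0 and 20 minutes. The preceding 5-minute room-temperature reaction used 2 nM LDHA, 0.2 mM sodium pyruvate and 0.06 mM NADH at pH 7.4.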
Vif-A3G inh: Vif-A3G binding inhibition; Potency, µM (series often up to 46.1 µM), without a hit: at the top dose activity, negative = active, most hits filed as inhibitors; HeLa A3G-eYFP + Vif (tagged APOBEC3G with the HIV-1 protein that degrades it), YFP fluorescence, overnight; 410,000 tested, 0.076% active; Q9HC16; further: potency means the concentration at half of the fitted maximal effect; on the % scale 0 is the no-effect control and ±100 the full control effect; nearly all actives have a fitted effect of over 60% in size
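HeLa cells stably expressing Vif and C-terminally eYFP-tagged A3G, seeded overnight at 37 deg C, then exposed to compound by pintool overnight at 37 deg C. Rise in yellow fluorescence (Ex 488/Em 500-530, Acumen) marks blocked Vif-driven A3G degradation.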
Pin1 inh: inhibitors of human Pin1 | Q13526 | Pin1 FP peptide displacement, HiFluor488, 10 min | Potency, µM (top dose mostly 115 µM), for the others: at the top dose activity, negative = inhibition, usual class: inhibitors | 390,000 tested, 0.009% active | AID 504891; active means well fitted inhibition curve with a large enough effect in the polarisation, with a control signal flat, not every such curve was filed as active; inconclusive means small, poorly fitted or top-dose-only effect, or effect the other way, or a change in a side signal; inactive means no such curve, though single readings can be large or run the other way; the % refers to the polarisation; further: potency means the concentration at half of the fitted maximal effect; on the % scale 0 is the no-effect control and ±100 the full control effect
Target sequence (Q13526 whole entry, looked up): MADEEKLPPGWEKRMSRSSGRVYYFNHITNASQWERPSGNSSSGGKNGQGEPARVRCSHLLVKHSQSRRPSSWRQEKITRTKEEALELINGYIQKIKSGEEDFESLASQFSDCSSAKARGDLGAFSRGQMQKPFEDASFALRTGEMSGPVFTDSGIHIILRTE
Starred values were filed as active, the others as inactive; i = inactive; ? = inconclusive; . = not tested or not shown; [ ] = another dose, or the depositor's remark. Unless noted, the call rests on the fitted dose curve; in most records, active means well fitted curve in the direction sought with a large enough effect; inconclusive means small, poorly fitted or top-dose-only effect, or another doubt; inactive means no such curve, though single readings can be large; an effect the other way counts as inactive or inconclusive.

SMILES	Vif-A3F inh	PGK inhibitor	IDH1 R132H inh	LDHA block	Vif-A3G inh	Pin1 inh
Oc1ccc(/C=N/Nc2nccnc2Cl)cc1	5%	11µM*	7%	-1	1%	4%
CNC(=S)N/N=C(\C)c1ccc(Cl)s1	7.9µM*	12%	3%	-12	1%	-7%
O=C(CCc1cn(Cc2ccc(F)cc2)c2ccccc12)NCCc1cccs1	.	.	.	10	.	.
COc1ccccc1-c1ccc([C@@H]2C[C@H]3[C@H](CON3C)CN2C(=O)c2ccco2)cc1	-7%	-10%	-1%	-32*	-9%	.
COC1=C/C(=C/c2c(N)n3c(nc2=O)sc2cc(S(C)(=O)=O)ccc23)C=CC1=O	?	i	6%	-7	?	?
COc1ccc(Cc2nnc3n2N(C(C)=O)C(c2ccc(C)cc2)=C(C(C)=O)S3)cc1	.	.	.	12	.	.
CC1CCN(S(=O)(=O)c2ccc3c(c2)CCC(=O)N3CC(=O)Nc2cccc(C#N)c2)CC1	-7%	14µM*	-15%	2	4%	?
COc1ccc(Oc2cc(CNS(=O)(=O)N3CCCCCC3)ccn2)cc1	.	.	.	-21	.	.
Cc1ccc(S(=O)(=O)N2CCC(n3c(C)nc4cccnc43)CC2)cc1	.	.	.	2	.	.
COc1ccc(Oc2ccc(CNc3ncccn3)cn2)cc1	.	.	.	-6	.	.
N#Cc1c(C(F)(F)F)cc(-c2ccco2)nc1SCc1ccccn1	25µM*	-5%	4%	-2	?	?
Cc1oc2cc(OC(=O)c3ccco3)ccc2c(=O)c1-c1ccccc1	.	.	.	-15	.	.
COc1cccc(C2=CC(c3ccc(N(C)C)cc3)n3nnnc3N2)c1 (configuration not stated)	32µM*	i	1%	12	?	?
CC(C)(C)c1ccc(-c2nc(SCC(=O)Nc3ccc(Cl)cc3)[nH]c(=O)c2C#N)cc1	-6%	-12%	-11%	-31*	-1%	.
CCOc1cc(/C=C2\C(=O)ON=C2c2ccccc2)ccc1OC	3%	-4%	-16%	-61*	?	-9%
CCc1ccc2oc(C(=O)NCC(c3cccs3)N3CCCCC3)cc(=O)c2c1 (configuration not stated)	.	.	.	1	.	.
O=C(CSc1nc(-c2ccccc2)nc2c1Cc1ccccc1O2)Nc1ccc(C(=O)O)cc1	-2%	?	-5%	-1	-3%	?
Cc1nc(SCC(=O)Nc2oncc2-c2ccccc2)[nH]c(=O)c1C	.	.	.	0	.	.
NN=C1c2ccccc2C(=O)C1C(=O)C(c1ccccc1)c1ccccc1 (configuration not stated)	i	3%	4%	-13	11µM*	?
O=C(N=c1ccn(-c2nc3ccccc3nc2NS(=O)(=O)c2ccccc2)cc1)c1ccccc1Cl	7.1µM*	-4%	-12%	-5	0%	?
CN(C)/C=C/C=C1C(=O)CC(C)(C)CC1=O	.	.	.	6	.	.
Cc1ccc(N2C(=O)CS/C2=C(\C(Cl)=C(Cl)Cl)[N+](=O)[O-])cc1	25µM*	.	-5%	-11	?	1%
COc1cc(CN2CCN(Cc3ccco3)CC2)cc(OC)c1	-25%	-6%	21%	-32*	1%	.
Oc1ccc(C=NNC(=S)Nc2ccc(F)cc2)c(O)c1	25µM*	4%	-12%	0	?	13%
Cc1oc2cc(OC(=O)c3ccco3)ccc2c(=O)c1-c1ccc(Br)cc1	.	.	.	-34*	.	.
SMILES	Vif-A3F inh	PGK inhibitor	IDH1 R132H inh	LDHA block	Vif-A3G inh	Pin1 inh
COc1ccc(C=NNc2ccc(S(=O)(=O)Nc3ccccc3C(=O)O)cc2[N+](=O)[O-])c(OC)c1	1%	?	?	-71*	7%	.
CN(CC(=O)NC1(C#N)CCCCC1)Cc1ccc(C(F)(F)F)cc1	.	.	.	4	.	.
CN1CCCN(C2C3CC4CC(C3)CC2C4)CC1 (configuration not stated)	1%	-4%	3%	-17	-3%	4%
CCOc1cc(/C=C2/C(=O)ON=C2C)ccc1OCc1ccccc1	0%	i	-10%	-6	-5%	2%
COC(=O)C(C)Oc1ccc2c(=O)c(-c3ccc4c(c3)OCCO4)coc2c1 (configuration not stated)	.	.	.	-34*	.	.
CCOc1ccc(OCCCCNC(C)(C)C)cc1	-1%	-8%	1%	-16	-1%	-8%
CN1/C(=C\C=C(/C#N)C(=O)Nc2ccc(Cl)cc2)C(C)(C)c2ccccc21	?	-1%	5%	-2	7.1µM*	?
NC(=O)COc1ccc(/C=C2\C(=O)ON=C2c2ccccc2)cc1	?	-9%	5%	-57*	-16%	-12%
CCOC(=O)N1CCN(c2cc(NCCC(=O)O)c3c4c(onc24)-c2ccccc2C3=O)CC1	7.1µM*	?	1%	16	?	?
CCOC(=O)C1Nc2ccc(Br)cc2C2C=CCC12 (configuration not stated)	-1%	-8%	3%	3	-1%	-23%
CC1CCN(Cc2ccc(CNC(=O)c3cnn(-c4ccccc4)c3)cc2)CC1	.	.	.	-1	.	.
CCN1CCN(C(C)C(=O)NC2CCCCC2)CC1 (configuration not stated)	4%	-7%	2%	-31*	1%	-15%
COc1cc(C2c3c(-c4cc(Cl)c(C)cc4O)n[nH]c3C(=O)N2CCO)ccc1O (configuration not stated)	.	.	.	-5	.	.
Brc1n[nH]c(Br)n1	.	.	.	10	.	.
O=C(Cn1c(NCc2ccccc2)nc2ccccc21)N1CCN(c2ccccc2)CC1	.	.	.	2	.	.
CN(C)CCOc1ccc(C(C)(C)c2ccccc2)cc1	4%	4%	6%	-38*	-2%	-8%
CCC(O)C1=C(c2ccccc2)Oc2ccccc2C1c1ccccc1 (configuration not stated)	.	.	.	0	.	.
C=CCN1C(=O)c2ccc(C(=O)N(CC(C)C)c3c(N)n(CCCC)c(=O)[nH]c3=O)cc2C1=O	?	-5%	-8%	-5	7.9µM*	?
CC1CC(=O)C2=C(C1)OC(N)=C(C#N)C2c1coc2ccccc2c1=O (configuration not stated)	11µM*	0%	0%	1	-15%	-1%
Cn1c(O)c(C2=Nc3ccccc3SC(c3cccc(O)c3)C2)c(=O)[nH]c1=O (configuration not stated)	.	.	.	-9	.	.
N#C/C(=C\c1ccc(O)c(Cl)c1)c1nc2ccccc2[nH]1	.	.	.	3	.	.

Compound activity as filed in PubChem BioAssay.
